# Out of some 310,000 compounds screened, about 2,200 (0.71%) showed an effect of 50% or more. Effects have a minus sign here. What follows is part of a selection rich in strong results, with near analogues and random picks from the rest.
# Biological target: human ether-à-go-go-related gene (hERG) potassium channel (human, UniProt Q12809)
# Experiment: primary screen, population patch clamp on CHO cells stably expressing hERG; higher = less effect of the substance
# Chain of human ether-à-go-go-related gene (hERG) potassium channel (Q12809 whole entry, looked up): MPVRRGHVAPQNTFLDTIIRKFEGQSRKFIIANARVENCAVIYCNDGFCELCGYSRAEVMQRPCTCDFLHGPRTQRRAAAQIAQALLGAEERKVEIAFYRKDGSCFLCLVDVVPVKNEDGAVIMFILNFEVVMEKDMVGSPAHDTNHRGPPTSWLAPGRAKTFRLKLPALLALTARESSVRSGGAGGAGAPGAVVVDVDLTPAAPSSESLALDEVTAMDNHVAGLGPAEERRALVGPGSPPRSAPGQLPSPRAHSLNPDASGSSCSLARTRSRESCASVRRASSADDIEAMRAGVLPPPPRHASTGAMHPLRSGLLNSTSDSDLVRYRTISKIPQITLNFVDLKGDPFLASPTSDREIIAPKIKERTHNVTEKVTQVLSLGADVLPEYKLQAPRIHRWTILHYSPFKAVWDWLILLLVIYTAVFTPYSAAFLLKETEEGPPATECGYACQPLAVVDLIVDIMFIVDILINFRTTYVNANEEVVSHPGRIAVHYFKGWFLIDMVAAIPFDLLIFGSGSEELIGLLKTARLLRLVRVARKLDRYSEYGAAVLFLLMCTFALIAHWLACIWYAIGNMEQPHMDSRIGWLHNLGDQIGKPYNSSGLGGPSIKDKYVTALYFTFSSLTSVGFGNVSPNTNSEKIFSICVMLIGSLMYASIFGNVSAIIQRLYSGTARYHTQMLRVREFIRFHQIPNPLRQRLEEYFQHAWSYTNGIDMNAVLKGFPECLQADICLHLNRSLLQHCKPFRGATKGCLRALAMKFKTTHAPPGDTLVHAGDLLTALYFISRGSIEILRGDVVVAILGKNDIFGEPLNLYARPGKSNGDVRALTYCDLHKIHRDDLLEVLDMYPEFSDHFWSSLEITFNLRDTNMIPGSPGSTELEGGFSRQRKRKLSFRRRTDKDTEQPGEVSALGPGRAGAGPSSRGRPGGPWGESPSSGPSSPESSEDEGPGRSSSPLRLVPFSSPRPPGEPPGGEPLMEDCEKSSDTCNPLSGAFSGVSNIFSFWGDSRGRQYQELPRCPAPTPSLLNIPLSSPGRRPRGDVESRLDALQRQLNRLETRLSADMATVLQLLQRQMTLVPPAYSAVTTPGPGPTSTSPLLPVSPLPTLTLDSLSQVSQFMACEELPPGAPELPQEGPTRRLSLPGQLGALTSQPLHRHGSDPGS
row,Structure (SMILES),"hERG current change (%, negative = inhibition) at 1uM [%]"
1,CC(=O)c1ccc(NC(=S)N2CCN(c3cccc(Cl)c3)CC2)cc1,12.6
2,CCOc1ccc2nc(N3CCC(C(=O)N4CCN(c5ccccn5)CC4)CC3)sc2c1,-17.4
3,Oc1ccc(-[n+]2c(-c3ccccc3)cc(-c3ccccc3)cc2-c2ccccc2)cc1.[O-][Cl+3]([O-])([O-])[O-],5.58
4,COC(=O)c1nnn(-c2nonc2N)c1COc1ccc(C=O)cc1OC,-1.8
5,Cc1ccc(N2CC(C(=O)Oc3cccc(N4C(=O)CCC4=O)c3)CC2=O)cc1 (stereo not shown),-8.29
6,CCc1ccc(NC(=O)c2noc(C(C)C)c2[N+](=O)[O-])cc1,8.97
7,COC(=O)c1[nH]c2ccccc2c1NC(=O)CN1CCN(Cc2ccc3c(c2)OCO3)CC1,-70.3
8,COc1cc(C(=O)NC2CCN(Cc3ccccc3)CC2)cc(Cl)c1OC,-1.24
9,CCNC(=O)c1ccc(CSc2nc3ccccc3s2)cc1,11.4
10,Cc1ccc(-c2cc(-c3ccc(C)cc3)[n+](-c3ccc(C(=O)O)cc3)c(-c3ccc(C)cc3)c2)cc1.[O-][Cl+3]([O-])([O-])[O-],17.7
11,CCOC(=O)c1cnc2ccc(OCC)cc2c1NCc1ccccc1,-12.8
12,CCOc1cccc(C(=O)Nc2ccc3[nH]ncc3c2)c1,21.7
13,Cc1ccc(N2CCN(CCCN3C(=O)C4CCCN4C3=O)CC2)cc1.Cl (stereo not shown),4.77
14,CCN1C(=O)/C(=C/c2ccc(N(CC)CC)cc2OC)C(=O)NC1=S,5.05
15,O=C(C1CCCN(CCCc2ccccc2)C1)N1CCCCC1 (stereo not shown),-5.07
16,Cc1nc2c(C)cccn2c1/C(O)=C1\C(=O)C(=O)N(CCN(C)C)C1c1ccco1 (stereo not shown),11.2
17,COc1ccccc1/C=C/CN1CCCC(CCC(=O)NCc2ccc(F)c(F)c2)C1 (stereo not shown),-26.2
18,CC(C)Oc1ccc(CN2CCC(n3nccc3NC(=O)c3cccnc3)CC2)cc1,-52.6
19,c1ccc(-c2nc(NCCCN3CCOCC3)c3ccccc3n2)cc1,3.18
20,CCCCN(C)CCCNC(=O)c1cn(C)c2ccc(S(=O)(=O)N(C)C3CCCCC3)cc2c1=O,-45.6
21,Brc1ccc(OCCCCN2CCCCC2)cc1,-11.6
22,Cc1cccc(OCC(=O)N2CCN(C(=O)COc3ccc(Cl)cc3)CC2)c1,-56.6
23,C=CCn1c(SCC(=O)Nc2ccc(C(=O)OC(C)C)cc2)nnc1-c1cccs1,9.31
24,CC1(C)Cc2c(cnn2-c2ccccc2)C(NC(=O)c2ccc[n+]([O-])c2)C1 (stereo not shown),8.68
25,Cc1ccc(C)c(N2CCN(C(=O)C3CCCN(S(=O)(=O)c4c(C)[nH]c(=O)[nH]c4=O)C3)CC2)c1 (stereo not shown),9.86
26,CCCCCn1c(SCC(=O)OCC)nc2cc(C(=O)NCc3ccco3)ccc2c1=O,12.8
27,COc1ccc2[nH]c3c(NCCN(C(C)C)C(C)C)ncnc3c2c1,-71.9
28,COc1cccc(-c2ocnc2C(=O)Nc2ccc(N3CCOCC3)cc2N2CCOCC2)c1,15.6

row,Structure (SMILES),"hERG current change (%, negative = inhibition) at 1uM [%]"
1,Cc1ccc(N2C(=O)C(CN3CCOCC3)C2c2ccccc2)cc1 (stereo not shown),-1.12
2,Fc1ccc(C(c2nnnn2Cc2cccs2)N2CCN(C3CCCCC3)CC2)cc1 (stereo not shown),-46.6
3,N#CCCn1cc(C(=O)Nc2ccc(F)cc2)c(-c2ccc([N+](=O)[O-])cc2)n1,6.48
4,O=C(CS(=O)(=O)Cc1ccccc1)Nc1ncccn1,13
5,Cn1c(CCN2CCCCC2)nc2cc([N+](=O)[O-])ccc21,-54.8
6,COc1ccc(CCC(=O)Nc2nc3ccccc3[nH]2)cc1,5.78
7,CCc1ccc2oc(-c3ccc(OC)cc3)cc(=[NH+]c3cccc(C(=O)O)c3)c2c1.F[B-](F)(F)F,4.56
8,CSc1ncc(Cl)c(C(=O)[O-])n1.[NH3+]CCc1ccccc1,0.119
9,CN(Cc1ccccc1)C(=O)CCc1ccccc1,13.8
10,COc1ccccc1CN1CCC(CNS(=O)(=O)c2cc(-c3cc(C)no3)ccc2OC)CC1,-33.2
11,c1cc2c3c(cccc3c1)C(N1CCCCC1)=N2,-44.8
12,CC(C)(C)c1cc(C(=O)NN)n(Cc2ccc(Cl)cc2Cl)n1,16.3
13,COc1ccc(C(CNC(=O)COc2ccc([N+](=O)[O-])cc2)N2CCCCC2)cc1 (stereo not shown),-52.1
14,Br.CCCCCN1C2=NCCN2c2ccccc21,-58.9
15,C=CCc1ccc(OCC(O)CN2CCC(Cc3ccccc3)CC2)c(OC)c1.Cl (stereo not shown),-75
16,COc1cccc(CN2CC(C(=O)N3CCCC3)CCC2=O)c1 (stereo not shown),10.9
17,N=c1c(C(=O)NCC2CCCO2)cc2c(=O)n3ccccc3nc2n1Cc1ccccc1Cl (stereo not shown),-46.8
18,O=C(CCc1ccccc1)N1CCN(c2ccc([N+](=O)[O-])cc2)CC1,-67.4
19,O=C(NC1CC2CCCC(C1)N2Cc1cccs1)N1CCOCC1 (stereo not shown),3.19
20,O=C(Oc1ccc(C(=S)N2CCCCC2)cc1)c1ccccc1,7.88
21,O=C(O)C(=O)O.O=[N+]([O-])c1ccc(OCCN2CCNCC2)cc1,-52.2
22,Cc1ccc([N+](=O)[O-])c2c1C(N1CC(C)OC(C)C1)C(C)(C)O2 (stereo not shown),17.1
23,CC(C)[C@H]1CN=C2N(CCNC(=O)CCC3CCCCC3)[C@H](Cc3ccc(O)cc3)CN21,-2.53
24,COc1ccc(NC(=O)CN2CCN(c3ccc(F)cc3)CC2)cc1Cl,13.2
25,O=C(NC1CCCN(c2ccc(C(F)(F)F)cn2)C1)c1ccncc1 (stereo not shown),-51.8
26,Cc1nc(NCc2ccco2)c2c3c(sc2n1)CCC3,2.14
27,CCOc1ccc(NC(=O)CNC(=O)c2ccc(OC)c(OC)c2)cc1,5.55

# From publication PMC4336329 (PLoS ONE, 2015)
